Test results published in the supplement of paper PMC12494721.
Where a name gives a salt, the structure may show the parent alone.

These molecules were tested on Ruminococcus gnavus DSM 108212 (assay: growth (OD595) fold change vs plate DMSO controls (fold change (ratio)); higher = more growth). Conditions: incubation time: 27 h, anaerobic, 37 °C.
Outline: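 Absorbance at 595 nm was read after shaking the anaerobic mGAM cultures, which had grown in 96-well plates for 27 h at 37 °C. After blank subtraction and background correction against 20 µM compound solutions in water, a calibration factor of 5 gave OD values. Growth is the fold change against the median of the plate's DMSO controls. Values are the mean of 2 biological replicates, with fold changes above 1.5 set to NA.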
Work on `OC[C@H]1O[C@@H](O[C@H]2[C@H](O)[C@@H](O)[C@H](O)O[C@@H]2CO)[C@H](O)[C@@H](O)[C@H]1O` [Lactose] (50 µM) yielded a growth of 1.07.
Molecule `C[C@@]12CC[C@@H]3[C@@](CC[C@H]4[C@@]3(C)CCC[C@@]4(C)C(=O)O)(CC1=O)C2` [Iso-Steviol] (50 µM) has a growth of 1.09.
`CCCCOc1ccc(C(=O)CCN2CCCCC2)cc1` [Dyclonine hydrochloride] (20 µM) gave a growth of 1.22.
In the case of `CN(C)c1nc(N(C)C)nc(N(C)C)n1` [Altretamine] (20 µM), the growth is reported as 0.972.
In the case of `c1ccc(CNc2ncnc3nc[nH]c23)cc1` [Aminopurine, 6-benzyl] (20 µM), the growth is reported as 0.966.
Work on `OCCN1CCN(CC/C=C2/c3ccccc3Sc3ccc(C(F)(F)F)cc32)CC1` [Flupentixol dihydrochloride cis-(Z)] (20 µM) yielded a growth of 0.925.
`Cc1onc(-c2ccccc2)c1C(=O)N[C@@H]1C(=O)N2[C@@H]1SC(C)(C)[C@@H]2C(=O)O` [Oxacillin sodium] (20 µM) was tested, and the growth was 0.
`Cc1ccc(Cl)c(Nc2ccccc2C(=O)O)c1Cl` [Meclofenamic acid sodium salt monohydrate] (20 µM) was tested, and the growth was 1.12.
`Clc1ccc(C(Cn2ccnc2)OCc2c(Cl)cccc2Cl)c(Cl)c1` (centres undefined) [Isoconazole] (20 µM) gave a growth of 0.0371.
In the case of `NNc1nncc2ccccc12` [Hydralazine hydrochloride] (20 µM), the growth is reported as 0.792.
Work on `O=C(O)CCC(=O)c1ccc(-c2ccccc2)cc1` [Fenbufen] (20 µM) yielded a growth of 0.921.
Work on `C[C@]12CCC(=O)C=C1C=C[C@@H]1[C@@H]2CC[C@@]2(C)[C@H]1CC[C@@]21CCC(=O)O1` [Canrenone] (20 µM) yielded a growth of 1.03.
`CCN(CCO)CCCC(C)Nc1ccnc2cc(Cl)ccc12` (centres undefined) [Hydroxychloroquine sulfate] (20 µM) gave a growth of 0.855.
Molecule `C[C@@H](O)[C@H]1C(=O)N2C(C(=O)O)=C(S[C@@H]3CN[C@H](C(=O)N(C)C)C3)[C@H](C)[C@H]12` [Meropenem] (20 µM) has a growth of 0.
Work on `COc1cc(C(=O)OCCCN2CCCN(CCCOC(=O)c3cc(OC)c(OC)c(OC)c3)CC2)cc(OC)c1OC` [Dilazep dihydrochloride] (20 µM) yielded a growth of 0.894.
Work on `CCOC(=O)n1ccn(C)c1=S` [Carbimazole] (20 µM) yielded a growth of 1.08.
With `CCOC(=O)CC(=O)N1CCSC1COc1ccccc1OC` (centres undefined) [Moguisteine] (20 µM) the growth was 0.951.
In the case of `CN[C@@H]1[C@@H](O[C@H]2O[C@H](CO)[C@@H](N)[C@H](O)[C@H]2O)OC2C[C@@H](N)[C@@H](O[C@H]3[C@H](O)[C@@H](O)[C@H](N)C[C@@H]3N)OC2[C@@H]1O` (some centres undefined) [Apramycin] (20 µM), the growth is reported as 1.03.
Work on `Cc1c(OCC(F)(F)F)ccnc1C[S+]([O-])c1nc2ccccc2[nH]1` (centres undefined) [Lansoprazole] (20 µM) yielded a growth of 1.02.
Molecule `Cn1c(=O)cc(N2CCC[C@@H](N)C2)n(Cc2ccccc2C#N)c1=O` [Alogliptin benzoate] (20 µM) has a growth of 1.02.
In the case of `Nc1nc(F)nc2c1ncn2[C@@H]1O[C@H](CO)[C@@H](O)[C@@H]1O` [Fludarabine] (20 µM), the growth is reported as 0.936.
For `CCN(Cc1ccncc1)C(=O)C(CO)c1ccccc1` (centres undefined) [Tropicamide] (20 µM), the growth was 0.969.
Work on `CNC1(C)C2CCC(C2)C1(C)C` (centres undefined) [Mecamylamine hydrochloride] (20 µM) yielded a growth of 1.17.
For `CC1=NN(c2ccccc2)C(=O)C1` [Edaravone] (20 µM), the growth was 0.963.
`Nc1ccn([C@@H]2O[C@H](CO)[C@@H](O)C2(F)F)c(=O)n1` [Gemcitabine] (20 µM) showed a growth of 0.
Molecule `CCCC(CCC)C(=O)O[C@H]1C[C@H]2CC[C@@H](C1)[N+]2(C)C` [Anisotropine Methylbromide] (20 µM) has a growth of 1.01.
Molecule `COc1c(N2CCNC(C)C2)c(F)cc2c(=O)c(C(=O)O)cn(C3CC3)c12` (centres undefined) [Gatifloxacin] (20 µM) has a growth of 0.0125.
`OC(CNCC(O)C1CCc2cc(F)ccc2O1)C1CCc2cc(F)ccc2O1` (centres undefined) [Nebivolol hydrochloride] (20 µM) was tested, and the growth was 0.785.
For `COc1ccccc1O` [Guaiacol] (20 µM), the growth was 1.02.
`COc1ccc(CC2c3cc(OC)c(OC)cc3CC[N+]2(C)CCC(=O)OCCCCCOC(=O)CC[N+]2(C)CCc3cc(OC)c(OC)cc3C2Cc2ccc(OC)c(OC)c2)cc1OC` (centres undefined) [Atracurium besylate] (20 µM) showed a growth of 1.13.
Molecule `O=C(O)Cc1cc(I)c(Oc2ccc(O)c(I)c2)c(I)c1` [Tiratricol] (20 µM) has a growth of 0.808.
Molecule `COc1cc(/C=C/C(=O)N2CCN(CC(=O)N3CCCC3)CC2)cc(OC)c1OC` [Cinepazide maleate] (20 µM) has a growth of 1.02.
`C[C@H](CCC(=O)O)[C@H]1CC[C@H]2[C@@H]3C(=O)C[C@@H]4CC(=O)CC[C@]4(C)[C@H]3CC(=O)[C@]12C` [Dehydrocholic acid] (20 µM) was tested, and the growth was 0.872.
`CN1CCOC(c2ccccc2)c2ccccc2C1` (centres undefined) [Nefopam hydrochloride] (20 µM) gave a growth of 1.09.
`CCOc1ccc(NC(N)=O)cc1` [(4-Ethoxyphenyl)urea] (50 µM) gave a growth of 1.09.
With `CCCCOc1ccc(CC(=O)NO)cc1` [Bufexamac] (20 µM) the growth was 1.04.
Work on `CCOc1ccc2ccccc2c1C(=O)N[C@@H]1C(=O)N2[C@@H]1SC(C)(C)[C@@H]2C(=O)O` [Nafcillin sodium salt monohydrate] (20 µM) yielded a growth of 0.
For `c1ccc2cc3c(ccc4ccccc43)cc2c1` [Benz[a]anthracene] (20 µM), the growth was 0.97.
In the case of `CC(C)NC[C@H](O)COc1cccc2ccccc12` [(S)-(-)-Propranolol hydrochloride] (20 µM), the growth is reported as 1.14.
